A short description of experiment [1]: inhibitors of TNFa-induced NFkB p65 translocation, primary screen, imaging, HUVEC, MLSMR starter and 10KST1 sets (AID 438;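 active means inhibition above 20% together with a positive visual image hit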;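 further: compound added about 3h40 before a 20 min TNFalpha stimulation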;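 on inhibition: signal is the nuclear over cytoplasmic p65 intensity ratio per well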). The settings on record: HUVEC TNFa-induced p65 nuclear translocation; cell count: measured here: nuclei count (cytotoxicity indicator), at 2.08 µM; inhibition: at 2 µM, stronger effect = higher value, 0% TNFa-plus-vehicle, 100% no-TNFa wells.
The nature of experiment [2]: inhibitors of mutant huntingtin aggregation, primary screen, imaging, exon1htt(103Q)mCFP cells, high-content imaging (AID 483;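 active means visual image review flags a hit and inhibition of aggregation exceeds 20%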;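 further: compound exposure lasted 3 days before fixation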;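 on nuclei count: percent of the per-plate median nuclei count of sample wells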). The settings on record: exon1htt(103Q)mCFP cell line, aggregate imaging, at 2 µM; inhibition of aggregation: stronger effect = higher value; nuclei count: measured here: cell count, toxicity.
Experiment [3] is described as follows: inhibitors of E-selectin induction by TNFa, primary screen, imaging, HUVEC, immunofluorescence, MLSMR starter and 10KST1 sets (AID 487;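 active means visually confirmed hit in the image check and inhibition above 20%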;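 on inhibition: signal is fraction of cell area covered by stained E-selectin grains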;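 on nuclei count: 100% = median nuclei count of all wells on the same plate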). The settings on record: HUVEC TNFalpha-induced E-selectin immunofluorescence imaging, at 2 µM; inhibition: stronger effect = higher value; nuclei count: measured here: cell number, toxicity.
The target of experiment [4] is Voltage-gated potassium channel subunit beta-2 (Rattus norvegicus) (UniProt P62483). Kind of experiment: KvBeta enzyme negative modulators, primary screen, biochemical, NADPH fluorescence (AID 622;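 active means fluorescence slope higher than the sample average by over 3 SD, cut at about -0.22 in these data, passing the limit was not always enough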;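 further: slope of raw intensity against log time taken from 70 to 1610 s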). The settings on record: recombinant KvBeta, 4-cyanobenzaldehyde reduction, at 10 µM, stronger effect = higher value.
Chain of Voltage-gated potassium channel subunit beta-2 (Rattus norvegicus) (P62483 whole entry, looked up): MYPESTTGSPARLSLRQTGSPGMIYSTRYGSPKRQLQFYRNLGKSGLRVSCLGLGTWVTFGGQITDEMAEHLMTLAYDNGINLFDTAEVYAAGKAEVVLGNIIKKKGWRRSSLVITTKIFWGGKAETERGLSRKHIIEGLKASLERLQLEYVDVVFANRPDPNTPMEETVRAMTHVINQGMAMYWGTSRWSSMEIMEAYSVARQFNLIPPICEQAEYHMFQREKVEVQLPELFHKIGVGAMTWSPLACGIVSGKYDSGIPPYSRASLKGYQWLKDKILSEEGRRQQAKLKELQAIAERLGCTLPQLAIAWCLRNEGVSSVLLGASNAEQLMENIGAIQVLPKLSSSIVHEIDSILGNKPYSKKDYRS
Experiment [5] shares this target. Kind of experiment: KvBeta positive modulators, primary screen, biochemical, NADPH fluorescence (AID 623).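 Further: fluorescence intensity change per second fitted from 20 to 320 s.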 The settings on record: Recombinant KvBeta, NADPH fluorescence decrease slope, 10 min; at 10 µM; stronger effect = lower value.
Experiment [6] has as its target Alpha-2C adrenergic receptor (Homo sapiens) (UniProt P18825). Kind of experiment: modulators of alpha2C/GIRK thallium flux, primary screen, cell-based, HEK293 alpha2C/GIRK1/2 (AID 624;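 active means fluorescence slope after compound addition differing from the mean of all screened samples at 99.7% confidence, in either direction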;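 further: slope of fluorescence ratio to pre-addition baseline per second over 15 to 24 s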). The settings on record: thallium flux BTC fluorescence, at 10 µM, actives lie on both sides.
Experiment [7] is described as follows: inhibitors of Sendai virus-induced IRF3 signaling, primary screen, TLR/RLR signaling modifier project, cell-based, Sendai virus stimulus, luciferase, 10K MLSCN set (AID 602276;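 active means inhibition at or above 50% at 10 µM; inactive means inhibition below 50%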;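 further: firefly luciferase from ISG56 promoter only with Renilla not read in this screen; 0% = Sendai virus plus DMSO and 100% = medium plus DMSO without virus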). The settings on record: HEK293 RL24 IRF3 luciferase reporter, at 10 µM, stronger effect = higher value. For orientation: A reporter such as luciferase makes a cellular process visible.
Experiment [8] in a line: inhibitors of poly I:C-induced TLR3 signaling, primary screen, cell-based, poly I:C stimulus, luciferase, 10K MLSCN set (AID 602277;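 active means inhibition of the reporter signal at or above 50%; inactive means inhibition below 50%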). The settings on record: HEK293-TLR3 RL24 IRF3 luciferase reporter, at 10 µM, stronger effect = higher value.

The structures appear in SMILES notation. Activity calls are given as the source filed them.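 How the source made its calls, unless noted: active means NADPH fluorescence slope more negative than the mean of all samples by about 3 SD, 99.7% confidence; inactive means the rest.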

Chain of Alpha-2C adrenergic receptor (Homo sapiens) (P18825 whole entry, looked up): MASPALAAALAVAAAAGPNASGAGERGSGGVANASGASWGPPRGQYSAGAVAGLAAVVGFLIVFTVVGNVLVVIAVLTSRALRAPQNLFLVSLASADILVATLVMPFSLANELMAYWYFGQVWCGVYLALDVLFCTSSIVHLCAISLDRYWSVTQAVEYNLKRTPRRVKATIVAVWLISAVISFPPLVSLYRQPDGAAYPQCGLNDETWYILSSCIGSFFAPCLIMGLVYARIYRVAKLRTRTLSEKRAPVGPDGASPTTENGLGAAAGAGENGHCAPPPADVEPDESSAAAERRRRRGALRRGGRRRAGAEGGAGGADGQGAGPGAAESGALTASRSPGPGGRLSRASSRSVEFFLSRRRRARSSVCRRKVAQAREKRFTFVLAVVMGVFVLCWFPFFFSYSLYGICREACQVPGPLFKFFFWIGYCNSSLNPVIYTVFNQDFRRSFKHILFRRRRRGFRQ

The inhibition is the relative decrease from the control value, in per cent. As for `CC(=O)N(C(C)=O)c1cccc2c(N(C(C)=O)C(C)=O)cccc12`, in experiment [1], the cell count came to 450. The inhibition in experiment [1] is -10.7% (inactive); in experiment [3] it was -28.6% (inactive); in experiment [7], 12.7% (inactive); in experiment [8] it was 31.6% (inactive). Further, the inhibition of aggregation in experiment [2] was 26.2% (inactive). Moreover, the figures for the nuclei count in experiment [2] and in experiment [3] were 44.9% and 87.9%, respectively. Besides, the fluorescence slope in experiment [4] was -0.431 (inactive). Also, the NADPH fluorescence slope in experiment [5] is -5.3e-05 (inactive). Further, the slope in experiment [6] was 0.00429 (inactive).
Consider `Cc1cccc(CCNC(=O)C2CCCN(S(=O)(=O)c3cnc[nH]3)C2)c1` (centres undefined), for which, in experiment [1], the cell count worked out at 518. Also, the inhibition in experiment [1] is 16.1% (inactive); in experiment [3] it was -107% (inactive); in experiment [7], 30.1% (inactive); in experiment [8] it was 8.46% (inactive). In addition, the inhibition of aggregation in experiment [2] is 21.6% (inactive). The nuclei count in experiment [2] was determined as 89.8%; in experiment [3], 107%. Besides, in experiment [4], the fluorescence slope was -0.523 (inactive). The NADPH fluorescence slope in experiment [5] was 6.1e-06 (inactive). In addition, the slope in experiment [6] is 0.0065 (inactive).
Consider `O=C(CN1C(=O)CCS(=O)(=O)c2ccccc21)Nc1cccc(F)c1`, for which, in experiment [1], the cell count worked out at 383. The inhibition was -6.8% (inactive) in experiment [1], -27.1% (inactive) in experiment [3], 1.07% (inactive) in experiment [7] and 10.8% (inactive) in experiment [8]. Besides, in experiment [2], the inhibition of aggregation is -2.1% (inactive). In addition, the nuclei count in experiment [2] was found to be 113%; in experiment [3], 135%. In addition, the fluorescence slope in experiment [4] was -0.335 (inactive). Further, in experiment [5], the NADPH fluorescence slope was -4.5e-05 (inactive). The slope in experiment [6] was 0.00547 (inactive).
As for `O=C(C1CC1)N1CCc2cc(Br)cc(S(=O)(=O)N3CCOCC3)c21`, in experiment [1], the cell count was found to be 300. Moreover, the inhibition in experiment [1] is 2.2% (inactive); in experiment [3], -22.9% (inactive); in experiment [7], 15.4% (inactive); in experiment [8], 24.8% (inactive). In addition, in experiment [2], the inhibition of aggregation was -4.4% (inactive). Moreover, the values for the nuclei count in experiment [2] and in experiment [3] were 106% and 112%, respectively. For the same molecule, the fluorescence slope in experiment [4] is -0.59 (inactive). Moreover, the NADPH fluorescence slope in experiment [5] was -3.6e-05 (inactive). For the same molecule, the slope in experiment [6] was 0.00736 (inactive).
On to `CCOC(=O)c1ccccc1NC(=O)c1cc2sccc2n1C`, for which the cell count in experiment [1] came to 740. Besides, the inhibition in experiment [1] was -42.9% (inactive); in experiment [3] it was -20.5% (inactive); in experiment [7], -3.63% (inactive); in experiment [8], -15.2% (inactive). Further, in experiment [2], the inhibition of aggregation is 5.5% (inactive). Also, the nuclei count came to 107% in experiment [2] and 101% in experiment [3]. In experiment [4], the fluorescence slope was -0.483 (inactive). The NADPH fluorescence slope in experiment [5] was 1.4e-05 (inactive). The slope in experiment [6] was 0.00572 (inactive).
`CC(O)c1cc2c(cc1NC(=O)c1cnn3c1NC(c1ccco1)CC3C(F)(F)F)OCO2` (centres undefined): in experiment [1], the cell count turned out to be 656. For the same molecule, the inhibition in experiment [1] was 8.7% (inactive); in experiment [3], -56.3% (inactive); in experiment [7], 9.47% (inactive); in experiment [8] it was 20.2% (inactive). Moreover, the inhibition of aggregation in experiment [2] was -12% (inactive). The nuclei count in experiment [2] is 109%; in experiment [3], 98.9%. For the same molecule, the fluorescence slope in experiment [4] was -0.583 (inactive). For the same molecule, the NADPH fluorescence slope in experiment [5] was 3.4e-05 (inactive). Moreover, in experiment [6], the slope was 0.00628 (inactive).
Take `CCOC(=O)c1ccc(N2C(=O)CC(NC3CCN(C(=O)c4ccc(F)cc4)CC3)C2=O)cc1` (centres undefined): the cell count in experiment [1] is 699. The inhibition in experiment [1] was 8.6% (inactive); in experiment [3], -30.3% (inactive); in experiment [7], -1.5% (inactive); in experiment [8] it was -3.21% (inactive). The inhibition of aggregation in experiment [2] is 7.9% (inactive). The nuclei count turned out to be 102% in experiment [2] and 98.3% in experiment [3]. For the same molecule, the fluorescence slope in experiment [4] is -0.416 (inactive). Besides, in experiment [5], the NADPH fluorescence slope is 2.4e-05 (inactive). In addition, the slope in experiment [6] is 0.00425 (inactive).
In the case of `Cc1cc(OCC(=O)NCCO)cc(C)c1Cl`, the cell count in experiment [1] was found to be 419. In addition, the inhibition in experiment [1] was -2.3% (inactive); in experiment [3] it was 28.3% (inactive); in experiment [7] it was -0.456% (inactive); in experiment [8], 24.5% (inactive). The inhibition of aggregation in experiment [2] was 11.1% (inactive). The nuclei count in experiment [2] was 73.3%; in experiment [3], 92.3%. The fluorescence slope in experiment [4] was -0.428 (inactive). Besides, the NADPH fluorescence slope in experiment [5] was 2.8e-05 (inactive). Also, the slope in experiment [6] is 0.00371 (inactive).
On to `COc1ccc(CNC(=O)c2cc3c(=O)n4ccccc4nc3n(Cc3ccco3)c2=N)cc1`, for which the cell count in experiment [1] was determined as 666. Also, the inhibition in experiment [1] is -7.8% (inactive); in experiment [3], -30.5% (inactive); in experiment [7], 14.5% (inactive); in experiment [8] it was 20.4% (inactive). The inhibition of aggregation in experiment [2] is -28.6% (inactive). For the same molecule, the nuclei count was found to be 127% in experiment [2] and 113% in experiment [3]. In addition, the fluorescence slope in experiment [4] was -0.597 (inactive). Also, the NADPH fluorescence slope in experiment [5] is -6e-07 (inactive). Besides, the slope in experiment [6] is 0.0063 (inactive).

The values above are taken from PubChem BioAssay.
